The record followed here is ChEMBL document CHEMBL3988442, “University of Dundee, Small-Polar-MMV Screening Library” (2021).

SMILES strings stand for the structures. In all, about 48,000 compounds went through this assay and about 13,000 (27%) showed an effect of 50% or more. The list shows a part of the results.

For the experiment, the system named is Wolbachia pipientis. The experiment can be described thus: Anti-Wolbachia Cell-Based Screen. Format: functional. Set-up: scale not given: in the data most compounds retested in dose-response had high values. Particulars: 5 µM.
Regarding `O=C(c1cscn1)N1CCCC12CCCN(S(=O)(=O)c1ccccc1)C2` (configuration not stated), the “Percent Effect” value worked out at -2.919%.
For the compound `COc1ccccc1C(O)CNC(=O)Nc1ncccc1C` (configuration not stated), the “Percent Effect” value was 0.5949%.
For `Cc1oc(-c2nc(C#N)c(N(C)C)o2)cc1S(=O)(=O)N1CCCC1` the value was 17.91%; for `CCN(C)c1ncnc2c1CCN(C(=O)c1ccccn1)CC2.O=C(O)C(F)(F)F.O=C(O)C(F)(F)F`, -0.1551%.
For `Cc1n[nH]c(C)c1CCc1ccc(S(C)(=O)=O)cc1` the value was 1.11%.
For `O=C(Nc1ccc(F)c(Cl)c1)N1CCCN([C@H]2COC[C@@H]2O)CC1` the value was 0.3317%.
Consider `O=C(c1cccnc1)N1C[C@@H]2CC[C@H](C1)N(Cc1cccc(Cl)c1F)C2`, for which the “Percent Effect” value is listed as -33.46%.
For `CSc1ccc(C(=O)N2CCOCC2c2c(C)nn(C)c2C)o1` (configuration not stated) the value was 94.08%; for `Cc1cc(NC(=O)C2CCCN(C(=O)NCC(C)C)C2)ccn1` (configuration not stated), 89.55%; for `COc1ccc(NC(=O)N2CCC3(CC2)NC(=O)CC3C(=O)O)cc1Cl` (configuration not stated), -5.291%.
As to `COc1cccc(/C=C/CCN2CCC(C(=O)N3CCCC3)CC2)c1`, the “Percent Effect” value was found to be -5.123%.
For `CC(C)CN1C[C@@H]2OCC(=O)N(Cc3nccn3C)[C@@H]2C1` the value was 0.1712%.
For `Cc1ccc(CNC(CCO)C2CCCCC2)nc1` (configuration not stated) the value was 14.22%; for `Cc1nc(CCCN2CCOCC2)n(Cc2ccc(F)cc2)n1`, -6.384%; for `Cc1nccn1-c1cc(CNC(=O)c2ccccn2)ccn1`, -23.44%.
For `Cc1nc2cc(C(=O)N(CCC#N)CCC#N)ccc2n1C` the value was -0.9305%; for `CCN(C)c1ccc(C(=O)N(CCOC)Cc2ccccn2)cc1`, -4.982%; for `Cc1noc(COCC(=O)N2CCCCC2c2nccs2)n1` (configuration not stated), -17.81%.
With `c1ccc(-c2nc(CN3CCOC(Cn4cncn4)C3)cs2)cc1` (configuration not stated), the “Percent Effect” value is 125.5%.
For `CNC(=O)CC1CC2(CCN(c3ncccn3)CC2)c2ccccc21.O=C(O)C(F)(F)F` (configuration not stated) the value was -15.28%.
For `Cc1ncsc1C(=O)N1CCCC1c1c(C)nn(C)c1Cl` (configuration not stated) the value was 100%; for `O=C(CCn1cncn1)NCC(c1ccco1)N1CCCCC1` (configuration not stated), 106.2%; for `Cc1c(F)cc(C(=O)O)cc1S(=O)(=O)Nc1ccc(F)c(C#N)c1`, 122.4%.
In the case of `CNC(=O)c1nnn(-c2ccccc2F)c1-c1ccccn1`, the “Percent Effect” value was -7.96%.
For `CCC(Nc1nccc(C2CCCC2)n1)c1ncccc1C` (configuration not stated) the value was -9.409%; for `CCN(CC)S(=O)(=O)N1CCC(c2c(C(N)=O)sc3ccccc23)C1` (configuration not stated), 158.5%.
Consider `CN(Cc1ccco1)c1ccc(C(=O)NCCCc2ccccn2)cn1`, for which the “Percent Effect” value is recorded as -0.2765%.
For `Cn1cc(-c2csc(N3CCN(C(=O)OC(C)(C)C)CC3)n2)cn1` the value was 8.816%; for `CCN1CCNC(=O)C12CCN(S(=O)(=O)c1ccccc1)CC2`, -28.29%; for `O=C(Cc1cccs1)N1CCC2(CC1)COCCN2CC1CC1.O=C(O)C(F)(F)F`, -7.1%.
For `CC(C)(C)c1ncc(C(=O)NCCNC(=O)Cc2ccccc2)s1` the value was 94.92%; for `O=C(N[C@H]1CN(c2ccncc2)C[C@@H]1C1CC1)C1CCOCC1`, 31.8%.
For `CC(C)C(O)C1CCN(c2ccnc(C(=O)NCc3ccco3)c2)CC1` (configuration not stated) the value was -3%; for `CCNC(=O)[C@@H]1C[C@@H](NC(=O)c2ccc(C#N)cc2)CN1CCCSC`, 95.48%; for `CCN(CC)S(=O)(=O)c1ccc(CCC(=O)NCc2cc(C)on2)cc1`, 7.778%.
Take `O=C(NC1CC1)N1Cc2[nH]nc(COc3cccnc3)c2C1.O=C(O)C(F)(F)F`: the “Percent Effect” value is given as -0.5105%.
On to `CC(=O)CC(C)(C)NC(=O)CCN(C)Cc1ccc(Cl)s1`, for which the “Percent Effect” value is given as 13.53%.
For `COC(=O)C(c1cc(F)ccc1F)N(C)C(=O)c1csnn1` (configuration not stated) the value was 3.05%; for `c1ccc2c(Cc3nnc([C@H]4CCN(C5CCCCC5)C4)o3)c[nH]c2c1`, 3.447%.
Consider `CCc1[nH]ncc1C(=O)N1CCCC(n2cccn2)C1` (configuration not stated), for which the “Percent Effect” value is on record as -0.4405%.
For `OC1(CN2CCCC2)COCCN(c2nnc(-c3ccccc3)s2)C1` (configuration not stated) the value was -13.1%.
For the compound `Cc1nc(C)c(C(=O)N2CCCC2c2nnc3n2CCCCC3)s1` (configuration not stated), the “Percent Effect” value is 13.74%.
For `CC(=O)N1CCCC1C(=O)NCCOc1cc(C)cc(C)c1` (configuration not stated) the value was 2.584%; for `Cc1nc(C)n(C2CCCN(C(=O)CCCc3ccccn3)C2)n1` (configuration not stated), 81.77%; for `Cc1cccc(C(=O)N2CCC3(CC2)CC(c2ccccc2)C(=O)N3)c1` (configuration not stated), -4.545%.
For `CN(Cc1nc(N2CCCC2)ncc1-c1ccncc1)C(=O)C(C)(C)C.Cl` the value was 94.15%; for `CCOCC1CN(C(=O)C2=CCCC2)Cc2cnn(C)c21` (configuration not stated), 94.04%; for `CCc1ccc(S(=O)(=O)Nc2cc(C(=O)O)c(F)cc2F)s1`, -4.689%.
For `CCN1CCN(S(=O)(=O)N2CCCCCC2)[C@H]2CS(=O)(=O)C[C@H]21` the value was 2.124%; for `CC1c2ncc(COc3cccnc3)n2CCN1Cc1ccco1` (configuration not stated), 103.4%.
For the compound `CC(C)(C)CNC[C@H]1Cn2ccnc2CO1`, the “Percent Effect” value is -18.46%.
On to `Cc1ccc(F)cc1NC(=O)C1CCCN1C(=O)C(C)C` (configuration not stated), for which the “Percent Effect” value is on record as -3.665%.
For `CC(NC(C)(C)CN)c1ccccc1` (configuration not stated) the value was -0.2011%; for `COCCN(Cc1ccccn1)C(=O)C1CCCCCN1C` (configuration not stated), -8.345%.
Consider `Cc1ccc2oc(C(=O)N3CCCC(c4noc(C)n4)C3)cc2n1` (configuration not stated), for which the “Percent Effect” value was -6.015%.
Regarding `CCc1nnc2n1CCN(C(=O)COCCc1ccccc1)C2`, the “Percent Effect” value was -3.602%.
For `COCCNC(=O)c1cc(OC)ccc1Br` the value was 8.343%.
For `CCCS(=O)(=O)N1CCC2(CCC(=O)N(CCc3ccncc3)C2)CC1` the value was 3.257%.
For `Cc1ccc(F)c(NCC(C)(C)S(C)(=O)=O)c1` the value was -3.079%.
For the compound `Cc1noc(C)c1CN1CCc2ncnc(-c3ccoc3)c2CC1.O=C(O)C(F)(F)F`, the “Percent Effect” value is 108.1%.
For `Cn1ccnc1-c1cn(CCCc2csc(N)n2)nn1` the value was 106.8%.
For `Cn1cc(C(=O)Nc2cccc(-c3ccc4c(c3)CCO4)n2)ccc1=O` the value was 14%; for `CSCCCNC(=O)Nc1cccc(-c2nccn2C)c1`, 3.955%.
For `COc1c(CNCc2ccccc2CN2CCOCC2)c(C)nn1C` the value was 9.735%; for `CN(C)C(=O)CO[C@H]1CN(Cc2ccccc2)[C@@H]2CCCO[C@H]12.O=C(O)C(F)(F)F`, 0.8065%.
Consider `COc1ccnc(CN2CCCC(CCc3ccc(F)cc3)C2)c1OC` (configuration not stated), for which the “Percent Effect” value was found to be -12.62%.
For `CCN(CC)S(=O)(=O)c1csc(C(=O)N2CCC(C(N)=O)CC2)c1` the value was 5.806%.
For `CCc1nc(C)cn1C(=O)Nc1ccccc1` the value was 107.6%; for `CC[C@@H](CO)Nc1nccc(-c2c[nH]c3cc(C(=O)OC)ccc23)n1`, 73.76%.
`CSc1ncc(C(=O)N2C[C@@H](NC(C)=O)[C@H](c3ccc(C)cc3)C2)cn1`: the “Percent Effect” value is listed as -0.9583%.
As to `Cc1cc(CN2CCN(CCOc3cccc(C#N)c3)CC2)no1`, the “Percent Effect” value was -1.661%.
As to `COc1cccc(CN2CCCCCC2c2cccc(C)c2)c1O` (configuration not stated), the “Percent Effect” value is reported as -3.31%.
For `NC1CCCN(Cc2cccc(C(F)(F)F)c2)C1=O` (configuration not stated), the “Percent Effect” value is reported as 110.9%.
For `CCSCc1nc(O)c2nnn(C3CCN(Cc4ccoc4)CC3)c2n1` the value was 124.7%; for `Cc1cnc(N2CCOC3(COCCN(c4nccs4)C3)C2)nc1` (configuration not stated), 7.245%; for `O=C(c1ncn2c1CNS(=O)(=O)c1ccccc1-2)N1CCOCC1`, -11.97%.
For `CCCn1[nH]cc/c1=N\C(=O)CN1CCOC(Cn2cc(C)cn2)C1` (configuration not stated) the value was 12.63%; for `CC(C)OCCOCC(O)CN(C)C(=O)Nc1ccc(F)cc1Cl` (configuration not stated), -7.203%.
For `CSc1cccc(CN2CCC(CCC(=O)Nc3ccccc3)CC2)c1` the value was 5.512%; for `Cc1nn(C)c(C)c1C(=O)N1CCN(C(=O)CC2CCCCC2)CC1`, -14.94%; for `O=C(O)C(F)(F)F.O=C([C@H]1COC[C@H]2CN(C3CCCCC3)C[C@H]21)N1CCOCC1`, -10.34%.
As for `CC1COCCN1C(=O)COc1cccc(Oc2ccccn2)c1` (configuration not stated), the “Percent Effect” value is recorded as 91.48%.
For `CCN(Cc1ccc2c(c1)OCO2)C(=O)NCc1nc(C)cs1` the value was -7.212%.
For the compound `CCCc1nc(CN2CCCC(Cn3cncn3)C2)no1` (configuration not stated), the “Percent Effect” value is recorded as 15.71%.
For `O=C(NCc1cc(-c2ccccc2)no1)NCC1CCCO1` (configuration not stated) the value was 63.77%; for `COc1cc(NC(=O)N(C)CC2CC2)ncn1`, -6.401%; for `CCc1nccn1C1CCCN(C(=O)c2cnc[nH]2)C1` (configuration not stated), 2.73%.
For `O=C(NCc1cnc2n1CCN(CC1CC1)C2)C1CC1.O=C(O)C(F)(F)F` the value was 80.69%; for `NC(=O)Cc1ccc(OCc2noc(C(=O)N3CCCC3)n2)cc1`, 130.8%; for `CCC1CN(Cc2nc(C(C)C)no2)CCC(=O)N1Cc1ccccc1` (configuration not stated), 11.67%.
For `Cc1nccc(CN2CC[C@H](Oc3cccc(F)c3)[C@@](C)(O)C2)n1` the value was -4.258%.
As to `Cc1nn(C)c(N2CCOCC2)c1CNCc1ccnc(N(C)C)c1`, the “Percent Effect” value is recorded as -0.1268%.
Regarding `COC(=O)C1CCCN1C(=O)c1ccc(Cl)cc1F` (configuration not stated), the “Percent Effect” value was 16.38%.
With `CSCC(C)(O)CNc1cccc(F)c1C#N` (configuration not stated), the “Percent Effect” value is given as -5.996%.
For `CC(c1ccccc1F)N(C(=O)CSCC(N)=O)C1CC1` (configuration not stated) the value was -1.119%.
For `O=C(N1CCC(Oc2ccncc2)C1)C1(c2ccc(F)cc2)CC1` (configuration not stated) the value was -3.796%; for `COCc1cc(CC2(NCc3ccccc3Cl)COC2)no1`, -15.27%.
For `Cc1ccc(F)c(C(=O)N2C[C@@H](C(=O)O)[C@H](c3ccccc3)C2)c1Cl` the value was 13.68%; for `CCCn1cc(C(=O)N2CCCC2(C)c2nc(C)cc(C)n2)cn1` (configuration not stated), 137.7%; for `NC(=O)Cn1ccnc1C1CCCN(Cc2cccc(Cl)c2F)C1` (configuration not stated), -13.72%.
For the compound `Cc1cc(N2CCC3(CCC(=O)N(CC4CC4)C3)CC2)ncn1`, the “Percent Effect” value was 3.21%.
For `c1nc2c(c(N3CCOCC3)n1)CCNCC2` the value was 91.19%.
